Among the data in ChEMBL document CHEMBL1961873, “Compounds: GSK PKIS; Assays: Nanosyn kinase panel” (2012) are inhibition values, retold here.

In test [1] the target is High affinity nerve growth factor receptor (Homo sapiens) (UniProt P04629). As to conditions: at 1 µM.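 Further: each value is the mean percent inhibition of TRKA.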
Test [2] has as its target BDNF/NT-3 growth factors receptor (Homo sapiens) (UniProt Q16620). As to conditions: at 0.1 µM.
For test [3] the target is unchanged. The following applies: at 1 µM.
The target of test [4] is NT-3 growth factor receptor (Homo sapiens) (UniProt Q16288). The following applies: at 0.1 µM.
NT-3 growth factor receptor (Homo sapiens), sequence (Q16288 32-839 limits assumed): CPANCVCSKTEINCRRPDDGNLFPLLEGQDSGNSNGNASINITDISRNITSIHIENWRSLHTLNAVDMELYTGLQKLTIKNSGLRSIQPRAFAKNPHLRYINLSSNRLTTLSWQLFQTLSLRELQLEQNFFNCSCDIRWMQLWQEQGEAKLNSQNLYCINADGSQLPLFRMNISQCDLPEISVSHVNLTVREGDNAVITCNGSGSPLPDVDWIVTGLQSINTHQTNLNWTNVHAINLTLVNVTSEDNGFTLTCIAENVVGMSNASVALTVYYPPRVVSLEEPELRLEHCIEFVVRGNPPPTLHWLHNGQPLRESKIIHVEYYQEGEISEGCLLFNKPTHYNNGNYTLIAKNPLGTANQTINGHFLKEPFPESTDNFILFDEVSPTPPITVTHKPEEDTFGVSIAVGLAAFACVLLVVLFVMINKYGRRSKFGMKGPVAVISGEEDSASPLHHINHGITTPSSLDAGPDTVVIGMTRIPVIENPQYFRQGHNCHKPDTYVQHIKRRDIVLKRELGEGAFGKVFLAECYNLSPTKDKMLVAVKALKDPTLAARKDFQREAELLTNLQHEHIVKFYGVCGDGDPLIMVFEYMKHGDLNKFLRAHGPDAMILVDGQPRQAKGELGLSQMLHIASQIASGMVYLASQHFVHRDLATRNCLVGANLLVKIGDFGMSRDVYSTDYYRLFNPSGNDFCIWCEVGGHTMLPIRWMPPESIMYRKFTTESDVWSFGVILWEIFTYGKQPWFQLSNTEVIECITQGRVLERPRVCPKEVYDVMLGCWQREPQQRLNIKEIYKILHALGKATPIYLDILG
For test [5] the target is unchanged. As to conditions: at 1 µM.
Test [6] addresses T1, Tyrosine-protein kinase TXK (Homo sapiens) (UniProt P42681).
T1 sequence (whole entry): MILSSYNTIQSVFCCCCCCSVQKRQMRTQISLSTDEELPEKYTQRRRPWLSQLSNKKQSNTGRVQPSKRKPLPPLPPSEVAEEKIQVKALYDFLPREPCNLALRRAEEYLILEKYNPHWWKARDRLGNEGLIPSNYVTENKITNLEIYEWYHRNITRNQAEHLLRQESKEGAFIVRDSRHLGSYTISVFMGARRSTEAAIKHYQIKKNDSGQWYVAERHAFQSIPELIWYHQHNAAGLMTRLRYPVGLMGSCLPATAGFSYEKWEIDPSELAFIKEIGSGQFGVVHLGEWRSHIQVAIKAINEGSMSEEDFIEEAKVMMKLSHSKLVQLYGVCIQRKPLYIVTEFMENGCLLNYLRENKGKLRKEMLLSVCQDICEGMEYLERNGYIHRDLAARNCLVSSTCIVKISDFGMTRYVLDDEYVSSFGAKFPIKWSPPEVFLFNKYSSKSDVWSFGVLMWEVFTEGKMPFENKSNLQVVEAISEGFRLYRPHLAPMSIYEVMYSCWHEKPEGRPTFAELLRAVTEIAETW
The following applies: at 0.1 µM.

The target in test [7] is T1, Tyrosine-protein kinase TXK (Homo sapiens). The following applies: at 1 µM.
Test [8] has as its target Non-receptor tyrosine-protein kinase TYK2 (Homo sapiens) (UniProt P29597). The following applies: at 0.1 µM.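 Further: each value is a mean of the inhibition readings.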
For test [9], the target named is T2, Dual specificity protein kinase TTK (Homo sapiens) (UniProt P33981).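 Further: reported figures are mean TTK inhibition at 1 µM.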
T2 sequence (whole entry): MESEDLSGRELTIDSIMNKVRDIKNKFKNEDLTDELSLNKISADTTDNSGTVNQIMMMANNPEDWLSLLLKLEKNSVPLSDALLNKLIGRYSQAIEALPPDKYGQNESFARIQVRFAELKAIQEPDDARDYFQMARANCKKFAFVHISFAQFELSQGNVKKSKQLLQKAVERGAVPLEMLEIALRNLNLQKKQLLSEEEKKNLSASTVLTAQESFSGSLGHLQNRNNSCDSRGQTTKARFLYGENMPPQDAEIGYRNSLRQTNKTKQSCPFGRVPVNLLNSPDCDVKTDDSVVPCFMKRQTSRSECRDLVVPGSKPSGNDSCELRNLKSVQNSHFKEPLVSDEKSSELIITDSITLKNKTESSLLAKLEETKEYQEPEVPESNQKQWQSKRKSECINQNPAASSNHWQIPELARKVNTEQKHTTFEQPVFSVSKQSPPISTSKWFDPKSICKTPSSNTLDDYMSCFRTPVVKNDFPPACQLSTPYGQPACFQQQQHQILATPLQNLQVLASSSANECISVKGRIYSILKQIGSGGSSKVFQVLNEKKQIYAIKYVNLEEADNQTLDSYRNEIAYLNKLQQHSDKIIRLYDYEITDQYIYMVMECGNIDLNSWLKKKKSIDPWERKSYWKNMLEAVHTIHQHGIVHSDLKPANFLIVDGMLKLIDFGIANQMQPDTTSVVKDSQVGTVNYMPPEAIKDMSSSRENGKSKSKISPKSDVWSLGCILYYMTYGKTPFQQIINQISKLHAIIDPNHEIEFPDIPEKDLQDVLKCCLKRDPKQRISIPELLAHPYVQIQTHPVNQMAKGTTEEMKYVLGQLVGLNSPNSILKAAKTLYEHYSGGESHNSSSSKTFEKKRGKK
As to conditions: at 1 µM.

Test [10] has as its target T3, Aurora kinase A (Homo sapiens) (UniProt O14965).
T3 sequence (whole entry): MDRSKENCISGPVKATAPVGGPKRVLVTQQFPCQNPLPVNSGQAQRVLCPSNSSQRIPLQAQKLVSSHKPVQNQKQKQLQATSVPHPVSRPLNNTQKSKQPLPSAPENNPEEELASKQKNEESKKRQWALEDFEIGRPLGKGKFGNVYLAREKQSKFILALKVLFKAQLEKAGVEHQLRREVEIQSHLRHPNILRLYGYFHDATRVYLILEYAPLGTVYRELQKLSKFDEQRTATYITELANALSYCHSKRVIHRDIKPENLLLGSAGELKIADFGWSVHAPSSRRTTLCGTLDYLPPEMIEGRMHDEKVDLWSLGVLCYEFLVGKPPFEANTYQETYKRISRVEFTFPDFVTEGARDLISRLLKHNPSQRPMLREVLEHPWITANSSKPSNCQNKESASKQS
As to conditions: at 0.1 µM.

In test [11] the target is T3, Aurora kinase A (Homo sapiens). As to conditions: at 1 µM.
Test [12] addresses Aurora kinase B (Homo sapiens) (UniProt Q96GD4). The following applies: at 0.1 µM.
Test [13] shares this target. As to conditions: at 1 µM.
Test [14] has as its target T4, Aurora kinase C (Homo sapiens) (UniProt Q9UQB9).
T4 sequence (whole entry): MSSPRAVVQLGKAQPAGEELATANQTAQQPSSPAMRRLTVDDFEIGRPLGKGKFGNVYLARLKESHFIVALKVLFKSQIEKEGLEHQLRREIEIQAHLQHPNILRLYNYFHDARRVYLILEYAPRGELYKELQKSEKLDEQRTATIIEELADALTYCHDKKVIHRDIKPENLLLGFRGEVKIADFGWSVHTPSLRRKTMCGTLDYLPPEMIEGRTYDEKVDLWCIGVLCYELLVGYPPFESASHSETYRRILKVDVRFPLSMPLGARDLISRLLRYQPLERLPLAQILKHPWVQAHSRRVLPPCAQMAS
As to conditions: at 0.1 µM.

Test [15] addresses T4, Aurora kinase C (Homo sapiens). The following applies: at 1 µM.
In test [16] the target is Serine/threonine-protein kinase 10 (Homo sapiens) (UniProt O94804). As to conditions: at 0.1 µM.
Serine/threonine-protein kinase 10 (Homo sapiens), sequence (O94804 whole entry, looked up): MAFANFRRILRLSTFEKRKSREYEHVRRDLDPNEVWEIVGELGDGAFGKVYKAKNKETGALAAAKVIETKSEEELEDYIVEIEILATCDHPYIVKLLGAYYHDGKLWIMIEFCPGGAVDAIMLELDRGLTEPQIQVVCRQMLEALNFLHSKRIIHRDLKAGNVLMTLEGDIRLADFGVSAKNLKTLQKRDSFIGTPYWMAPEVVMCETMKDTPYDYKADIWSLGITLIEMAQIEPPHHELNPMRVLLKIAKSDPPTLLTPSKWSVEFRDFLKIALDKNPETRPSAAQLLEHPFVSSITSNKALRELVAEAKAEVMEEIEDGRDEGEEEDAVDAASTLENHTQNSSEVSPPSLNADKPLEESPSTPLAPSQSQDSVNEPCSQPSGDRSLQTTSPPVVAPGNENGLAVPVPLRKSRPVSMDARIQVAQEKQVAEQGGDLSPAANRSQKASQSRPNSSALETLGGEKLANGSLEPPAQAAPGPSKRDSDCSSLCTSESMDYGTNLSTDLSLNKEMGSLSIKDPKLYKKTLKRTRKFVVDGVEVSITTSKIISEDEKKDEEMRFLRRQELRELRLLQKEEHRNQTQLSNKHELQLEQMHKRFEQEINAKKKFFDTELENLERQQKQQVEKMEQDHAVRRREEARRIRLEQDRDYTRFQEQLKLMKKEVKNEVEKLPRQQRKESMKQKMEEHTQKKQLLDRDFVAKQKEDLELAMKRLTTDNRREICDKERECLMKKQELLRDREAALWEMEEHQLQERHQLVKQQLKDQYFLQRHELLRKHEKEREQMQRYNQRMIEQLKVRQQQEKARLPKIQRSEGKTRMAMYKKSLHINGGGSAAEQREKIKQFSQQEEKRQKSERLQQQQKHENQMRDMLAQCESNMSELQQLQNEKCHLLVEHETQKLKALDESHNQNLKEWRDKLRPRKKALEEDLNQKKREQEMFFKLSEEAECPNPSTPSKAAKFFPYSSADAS
Test [17] has the same target. As to conditions: at 1 µM.
Test [18] deals with T5, Mitogen-activated protein kinase kinase kinase kinase 2 (Homo sapiens) (UniProt Q12851).
T5 sequence (whole entry): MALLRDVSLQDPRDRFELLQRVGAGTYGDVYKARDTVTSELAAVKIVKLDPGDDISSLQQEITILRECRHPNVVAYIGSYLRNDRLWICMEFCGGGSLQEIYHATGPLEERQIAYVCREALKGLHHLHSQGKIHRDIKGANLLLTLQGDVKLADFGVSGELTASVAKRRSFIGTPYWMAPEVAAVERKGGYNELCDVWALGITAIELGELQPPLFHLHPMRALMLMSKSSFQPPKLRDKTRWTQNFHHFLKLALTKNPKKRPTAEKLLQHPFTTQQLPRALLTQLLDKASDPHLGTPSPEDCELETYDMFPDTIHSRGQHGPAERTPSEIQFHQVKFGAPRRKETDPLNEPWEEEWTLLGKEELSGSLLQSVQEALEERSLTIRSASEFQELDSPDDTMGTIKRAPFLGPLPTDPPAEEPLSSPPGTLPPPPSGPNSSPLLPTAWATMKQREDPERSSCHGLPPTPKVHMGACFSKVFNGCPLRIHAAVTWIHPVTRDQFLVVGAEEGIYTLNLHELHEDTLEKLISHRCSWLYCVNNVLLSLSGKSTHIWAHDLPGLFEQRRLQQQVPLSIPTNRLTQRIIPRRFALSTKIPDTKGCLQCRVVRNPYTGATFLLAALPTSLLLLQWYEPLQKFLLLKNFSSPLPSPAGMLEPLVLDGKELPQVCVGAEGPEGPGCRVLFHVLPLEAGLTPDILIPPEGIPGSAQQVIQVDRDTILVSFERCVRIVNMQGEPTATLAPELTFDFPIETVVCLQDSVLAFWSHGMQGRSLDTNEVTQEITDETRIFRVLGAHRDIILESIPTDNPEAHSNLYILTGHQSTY
As to conditions: at 0.1 µM.

Test [19] has as its target T5, Mitogen-activated protein kinase kinase kinase kinase 2 (Homo sapiens). As to conditions: at 1 µM.
For test [20], the target named is Mitogen-activated protein kinase kinase kinase kinase 4 (Homo sapiens) (UniProt O95819). The following applies: at 0.1 µM.
Mitogen-activated protein kinase kinase kinase kinase 4 (Homo sapiens), sequence (O95819 2-1239 limits assumed): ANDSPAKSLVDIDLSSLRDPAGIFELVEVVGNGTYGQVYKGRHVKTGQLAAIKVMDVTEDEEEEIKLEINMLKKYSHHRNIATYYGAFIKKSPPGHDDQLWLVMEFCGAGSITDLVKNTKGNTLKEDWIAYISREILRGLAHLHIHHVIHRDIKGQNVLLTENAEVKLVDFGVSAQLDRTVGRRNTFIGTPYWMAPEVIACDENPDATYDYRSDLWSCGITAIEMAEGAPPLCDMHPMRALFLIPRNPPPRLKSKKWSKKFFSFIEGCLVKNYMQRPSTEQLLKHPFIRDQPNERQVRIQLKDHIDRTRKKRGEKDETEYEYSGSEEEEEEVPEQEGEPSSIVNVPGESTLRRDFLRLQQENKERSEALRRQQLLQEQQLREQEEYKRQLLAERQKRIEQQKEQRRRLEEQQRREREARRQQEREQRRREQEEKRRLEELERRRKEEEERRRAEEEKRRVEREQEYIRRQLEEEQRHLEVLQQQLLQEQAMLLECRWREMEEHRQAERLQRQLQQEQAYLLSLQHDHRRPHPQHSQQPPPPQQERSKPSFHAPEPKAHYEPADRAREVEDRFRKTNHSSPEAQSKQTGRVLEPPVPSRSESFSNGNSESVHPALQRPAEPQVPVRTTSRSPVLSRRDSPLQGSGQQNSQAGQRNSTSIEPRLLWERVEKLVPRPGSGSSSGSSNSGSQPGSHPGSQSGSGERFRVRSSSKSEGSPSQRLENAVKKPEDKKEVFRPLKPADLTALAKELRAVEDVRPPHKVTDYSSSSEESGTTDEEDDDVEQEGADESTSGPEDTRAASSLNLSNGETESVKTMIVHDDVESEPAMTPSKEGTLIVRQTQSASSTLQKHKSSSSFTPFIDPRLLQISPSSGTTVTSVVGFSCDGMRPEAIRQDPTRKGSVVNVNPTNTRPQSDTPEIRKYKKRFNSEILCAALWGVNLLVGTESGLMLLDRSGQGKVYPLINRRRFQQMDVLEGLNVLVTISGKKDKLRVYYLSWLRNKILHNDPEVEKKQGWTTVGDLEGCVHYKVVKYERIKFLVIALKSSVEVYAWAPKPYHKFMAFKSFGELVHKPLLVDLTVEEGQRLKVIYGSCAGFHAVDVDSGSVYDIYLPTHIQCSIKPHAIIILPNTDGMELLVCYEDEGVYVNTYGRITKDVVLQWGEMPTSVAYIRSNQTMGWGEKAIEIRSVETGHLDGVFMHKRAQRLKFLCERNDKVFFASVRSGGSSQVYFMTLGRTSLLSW

Non-receptor tyrosine-protein kinase TYK2 (Homo sapiens), sequence (P29597 whole entry): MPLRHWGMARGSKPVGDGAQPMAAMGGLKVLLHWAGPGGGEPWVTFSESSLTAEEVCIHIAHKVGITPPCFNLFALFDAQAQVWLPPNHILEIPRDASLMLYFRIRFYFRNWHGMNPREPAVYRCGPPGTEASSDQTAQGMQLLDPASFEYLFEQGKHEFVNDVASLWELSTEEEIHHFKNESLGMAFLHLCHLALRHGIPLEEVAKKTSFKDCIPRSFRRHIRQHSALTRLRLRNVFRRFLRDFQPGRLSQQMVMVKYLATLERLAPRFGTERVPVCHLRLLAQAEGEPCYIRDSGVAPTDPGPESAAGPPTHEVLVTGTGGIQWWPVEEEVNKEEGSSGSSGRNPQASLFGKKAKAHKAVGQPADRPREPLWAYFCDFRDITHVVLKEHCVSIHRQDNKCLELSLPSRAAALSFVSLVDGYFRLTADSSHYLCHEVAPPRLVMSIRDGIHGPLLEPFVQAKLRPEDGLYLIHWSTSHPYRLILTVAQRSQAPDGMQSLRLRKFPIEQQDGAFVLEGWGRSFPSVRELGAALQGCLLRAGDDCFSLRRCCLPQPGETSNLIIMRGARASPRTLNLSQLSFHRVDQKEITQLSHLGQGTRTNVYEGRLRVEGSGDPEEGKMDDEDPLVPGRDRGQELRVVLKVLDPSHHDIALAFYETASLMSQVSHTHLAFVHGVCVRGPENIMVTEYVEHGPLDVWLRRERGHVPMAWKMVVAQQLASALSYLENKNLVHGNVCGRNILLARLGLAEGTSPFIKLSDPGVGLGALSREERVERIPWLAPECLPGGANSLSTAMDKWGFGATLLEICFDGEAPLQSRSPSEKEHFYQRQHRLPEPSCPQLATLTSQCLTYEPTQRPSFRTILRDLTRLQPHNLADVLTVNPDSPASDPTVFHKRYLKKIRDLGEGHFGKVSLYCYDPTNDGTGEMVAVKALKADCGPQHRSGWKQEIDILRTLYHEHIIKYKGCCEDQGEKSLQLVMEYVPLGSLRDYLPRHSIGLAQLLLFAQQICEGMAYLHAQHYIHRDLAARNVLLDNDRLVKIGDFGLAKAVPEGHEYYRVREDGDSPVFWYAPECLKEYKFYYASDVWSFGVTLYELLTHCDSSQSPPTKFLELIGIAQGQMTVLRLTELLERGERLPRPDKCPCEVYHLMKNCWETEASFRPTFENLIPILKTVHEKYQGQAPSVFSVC
High affinity nerve growth factor receptor (Homo sapiens), sequence (P04629 33-796 limits assumed): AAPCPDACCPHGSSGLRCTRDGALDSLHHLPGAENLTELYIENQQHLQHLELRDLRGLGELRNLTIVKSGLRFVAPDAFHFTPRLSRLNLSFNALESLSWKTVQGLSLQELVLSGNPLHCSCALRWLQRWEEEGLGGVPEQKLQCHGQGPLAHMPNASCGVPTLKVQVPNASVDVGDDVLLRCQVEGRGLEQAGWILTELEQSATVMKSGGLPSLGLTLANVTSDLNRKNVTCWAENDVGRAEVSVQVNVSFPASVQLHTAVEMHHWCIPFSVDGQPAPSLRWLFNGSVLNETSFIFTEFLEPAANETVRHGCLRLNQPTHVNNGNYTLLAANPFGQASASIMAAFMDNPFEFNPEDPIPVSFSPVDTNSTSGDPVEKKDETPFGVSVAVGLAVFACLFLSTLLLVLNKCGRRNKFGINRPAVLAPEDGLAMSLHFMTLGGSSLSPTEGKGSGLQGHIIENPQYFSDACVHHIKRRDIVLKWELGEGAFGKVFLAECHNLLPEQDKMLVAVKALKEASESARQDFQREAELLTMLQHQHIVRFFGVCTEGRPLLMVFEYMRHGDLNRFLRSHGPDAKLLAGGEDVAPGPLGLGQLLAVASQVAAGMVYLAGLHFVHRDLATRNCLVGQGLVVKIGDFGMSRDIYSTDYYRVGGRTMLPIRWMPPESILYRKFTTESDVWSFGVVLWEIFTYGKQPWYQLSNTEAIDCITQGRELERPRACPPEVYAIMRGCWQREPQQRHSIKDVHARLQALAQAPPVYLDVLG

Broadly, the inhibition is the change of the read-out against control, counted positive when it falls. On to `CN(C)C(=O)O[C@H]1CN[C@H](C#Cc2cc3ncnc(Nc4ccc(OCc5cccc(F)c5)c(Cl)c4)c3s2)C1`, for which the inhibition in test [1] is 0.1%; in test [2], 1.92%; in test [3], 2.03%; in test [4] it was 1.38%; in test [5], 2.78%; in [6] it was 2.86%. For the same molecule, the inhibition in test [7] is 4.84%; in [8], -7.95%; in [9], 6.07%; in [10], 1.25%; in [11], 9.61%; in test [12], 3.92%. Besides, the inhibition in test [13] was determined as 7.39%; in test [14], 2.15%; in test [15], 8.8%; in [16] it was 4.18%; in test [17], 8.61%; in test [18] it was 0.82%. In addition, the inhibition in [19] amounted to 2.78%; in [20], 3.45%.

As to `CN(C)c1cc2c(Nc3ccc4c(cnn4Cc4ccccc4)c3)ncnc2cn1`, the inhibition in test [1] was 1.97%; in [2], 1.16%; in test [3], 0.6%; in test [4], 2.13%; in [5], 1.66%; in test [6], 3.19%. For the same molecule, the inhibition is 4.31% in test [7]; -2.71% in [8]; 6.41% in test [9]; -1.73% in [10]; 12.8% in test [11]; -0.85% in test [12]. The inhibition in test [13] amounted to 8.49%; in test [14], 2.76%; in test [15] it was 27.6%; in [16] it was 6.27%; in [17], 13.9%; in [18], 0.85%. For the same molecule, the inhibition was determined as 0.49% in [19] and 2.93% in test [20].

Take `CN(c1ccc(NC(=O)Nc2ccc(OC(F)(F)F)cc2)cc1)c1ccnc(Nc2cccc(S(N)(=O)=O)c2)n1`: the inhibition in test [1] was 90.5%; in test [2], 34.7%; in [3] it was 82.6%; in [4] it was 30.1%; in test [5] it was 87.1%; in [6] it was -0.18%. Also, the inhibition in test [7] is 8.63%; in test [8] it was -1.91%; in test [9] it was 6.4%; in test [10], 7.93%; in test [11], 76.8%; in test [12] it was 63.9%. In addition, the inhibition is 79% in [13]; 30.7% in test [14]; 96.5% in test [15]; 26% in test [16]; 70.4% in test [17]; 18.4% in test [18]. The inhibition amounted to 69.5% in test [19] and 24.4% in test [20].

As for `COc1cccc(-n2ncc3c(N/N=C/c4ccc(S(C)(=O)=O)cc4)ncnc32)c1`, the inhibition in [1] turned out to be 5.3%; in test [2], 6.69%; in [3] it was 19.3%; in test [4] it was 6.62%; in [5] it was 22.3%; in test [6] it was 0.02%. Moreover, the inhibition is 12.4% in test [7]; -0.06% in test [8]; 6.42% in [10]; 28.4% in test [11]; 9.58% in test [12]; 42.4% in test [13]. Also, the inhibition came to 0.72% in [14]; 12.2% in test [15]; 6.63% in [16]; 16.3% in [17]; 0.47% in test [18]; 0.9% in [19]. In addition, in test [20], the inhibition worked out at 16.2%.

Regarding `CC(C)c1ccc(Nc2nccc(-c3cnn4ncccc34)n2)cc1`, the inhibition in test [1] came to 7.94%; in [2], 2.01%; in test [3], 6.18%; in [4], 3.36%; in test [5], 9.1%; in [6] it was 1.69%. Moreover, the inhibition in [7] was 3.04%; in test [8] it was -0.82%; in test [9] it was 22.2%; in [10], 6.2%; in test [11], 65.8%; in test [12] it was 7.65%. Also, the inhibition was 43.1% in test [13]; 5.11% in test [14]; 74.6% in test [15]; 3.13% in test [16]; 8.29% in [17]; 1.97% in [18]. Also, the inhibition in test [19] was 23.4%; in test [20] it was 4.8%.

With `Cc1cc(O)cc(C)c1/C=C/c1cncc(C(=O)N(C)C)c1`, the inhibition in test [1] was 2.43%; in test [2], 1.59%; in test [3], 0.08%; in [4] it was 2.73%; in test [5], 1.59%; in test [6], 2.92%. Moreover, the inhibition in test [7] was 3.74%; in test [8], -1.5%; in test [9] it was 4.52%; in test [10] it was 2.58%; in test [11] it was 13.3%; in [12], 7.28%. The inhibition worked out at 14.7% in test [13]; 3.08% in test [14]; 2.63% in [15]; 3.87% in [16]; 7.88% in test [17]; 2.39% in [18]. For the same molecule, the inhibition in test [19] amounted to 6.67%; in [20] it was 6.12%.
